Results on five molecules are retold here after PubChem BioAssay.

Assay [1] can be described thus: binders of probe aFSTL3 on microarray, primary screen, stem cell growth factor project, biochemical, small-molecule microarray, fluorescence 635/667 (AID 1064).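 Note: measures binding of the biotinylated anti-FSTL3 antibody to printed compounds.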 The note with it: higher = more signal.
A short description of assay [2]: binders from COS7 lysate, DM2A8 probe, primary screen, torsin A project, cell lysate, small-molecule microarray, fluorescence 635/667 (AID 1065). As to conditions: higher = more signal, COS7 lysate expressing mutant human TOR1A.
The nature of assay [3]: binders of probe aFGF2 on microarray, primary screen, stem cell growth factor project, biochemical, small-molecule microarray, fluorescence 635/667 (AID 1067).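 Note: measures binding of biotinylated aFGF2 protein to printed compounds on slides; z-score merges feature fluorescence and signal-to-noise across triplicate slides.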 As to conditions: higher = more signal.
Assay [4] in a line: binders of probe aFGF10 on microarray, primary screen, stem cell growth factor project, biochemical, small-molecule microarray, fluorescence 635/667 (AID 1071).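 Note: score merges 667 nm spot intensity and signal to noise from triplicate slides.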 The note with it: higher = more signal.
Assay [5] concerns the target Neurogenic locus notch homolog protein 2 (Homo sapiens) (UniProt Q04721). Kind of assay: Notch2 binders on small-molecule microarrays, primary screen, biochemical, small-molecule microarray, 635 nm fluorescence, stem cell growth factors (AID 1073). As to conditions: Notch2 binding, higher = more signal.
Assay [6] deals with Pro-neuregulin-1, membrane-bound isoform (Homo sapiens) (UniProt Q02297). Kind of assay: NRG1 binders on small-molecule microarrays, primary screen, psychiatric disease protein project, biochemical, small-molecule microarray, fluorescence 635/667 (AID 1075).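 Note: score combines 667 nm spot fluorescence with signal to noise.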 As to conditions: NRG1 binding, 635 nm fluorescence, higher = more signal.
Assay [7] relates to Neuregulin-1 EGF-like domain. Kind of assay: binders of neuregulin-1 EGF-like domain, primary screen, biochemical, small-molecule microarray, 635 nm fluorescence (AID 1081).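 Note: binding of the protein to compounds printed on small-molecule microarray slides.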 The note with it: small-molecule microarray binding, higher = more signal.
Assay [8] in a line: FRG1 promoter luciferase signal modulators, primary screen, FRG1 inhibition for FSHD, cell-based, C2C12 myotubes, firefly/Renilla luciferase, luminescence (AID 1084). As to conditions: higher = more signal, called active from +8 up or from −8 down.
Assay [9] in a line: binders of probe aFST on microarray, primary screen, stem cell growth factor project, biochemical, small-molecule microarray, fluorescence 635/667 (AID 1086).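 Note: score merges 667 nm fluorescence with signal-to-noise of each printed compound spot.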 The note with it: higher = more signal.
A short description of assay [10]: binders of probe aHhip on microarray, primary screen, stem cell growth factor project, biochemical, small-molecule microarray, fluorescence 635/667 (AID 1087).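 Note: score merges spot fluorescence at 667nm with spot signal to noise ratio.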 The note with it: higher = more signal.
Assay [11] deals with PRMT1 (protein arginine N-methyltransferase 1). Kind of assay: PRMT1 binders on small-molecule microarrays, primary screen, biochemical, small-molecule microarray, 635 nm fluorescence (AID 1088).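 Note: binding of Prmt1 protein to compounds spotted on small-molecule microarray slides.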 The note with it: small-molecule microarray binding, higher = more signal.
The nature of assay [12]: yeast growth modulation, basal conditions, primary screen, YJM789 clinical isolate, OD600, 24 h (AID 1089).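 Note: growth of clinical yeast isolate S. cerevisiae YJM 789 seeded 1000 cells per well; test concentration not given here.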 As to conditions: S. cerevisiae YJM789 growth, higher = more signal, called active from +8 up or from −8 down.
A short description of assay [13]: fission yeast growth modulation, primary screen, strain 972, OD600, 24 h, no modulator (AID 1090).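 Note: basal condition with compound alone and no growth modifier present; test concentration not given here.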 As to conditions: S. pombe 972 growth, higher = more signal, called active from +8 up or from −8 down.
Assay [14] is described as follows: S. cerevisiae growth modulation with rapamycin, primary screen, strain BY4716, OD600, 96 h (AID 1091). Note: test concentration not given here. As to conditions: higher = more signal, called active from +8 up or from −8 down.
Assay [15] addresses Torsin-1A-interacting protein 2 (Homo sapiens) (UniProt Q8NFQ8). Kind of assay: LULL1 binders on small-molecule microarray, primary screen, cell lysate, human LULL1 lysate, 635/667 nm fluorescence (AID 1092).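 Note: probe is lysate of COS7 cells overexpressing human LULL1; score merges per-feature 667 nm fluorescence with signal-to-noise.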 As to conditions: hLULL1 lysate binding, 635 nm fluorescence, higher = more signal.
Assay [16] is described as follows: E. coli growth modulation, two-sided OD650, primary screen, E. coli filamentation project, strain DRC41, 24 h (AID 1093).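 Note: MC1000 strain lacking acrAB efflux and sulA so SOS filamentation is blocked; test concentration not given here.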 As to conditions: OD650, 24 h, higher = more signal, called active from +8 up or from −8 down.
Assay [17] is described as follows: small-molecule microarray binders of probe aLefty2, primary screen, biochemical, biotinylated probe, 635/667 nm fluorescence (AID 1094).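 Note: score merges spot fluorescence near 667 nm with spot signal-to-noise ratio.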 As to conditions: higher = more signal.
The test system of assay [18] is Noggin (protein binding on small-molecule microarray). Kind of assay: Noggin binders on small-molecule microarray, primary screen, biochemical, 635/667 nm fluorescence (AID 1095).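 Note: score merges 667 nm feature fluorescence with signal to noise over triplicate slides.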 The note with it: 635 nm fluorescence, higher = more signal.
Assay [19] has as its target Neurogenic locus notch homolog protein 3 (Homo sapiens) (UniProt Q9UM47). Kind of assay: NOTCH3 binders on small-molecule microarray, primary screen, biochemical, 635/667 nm fluorescence (AID 1096). As to conditions: NOTCH3 binding, 635 nm fluorescence, higher = more signal.
Assay [20] in a line: small-molecule microarray binders of probe aEGFR, primary screen, biochemical, biotinylated probe, 635/667 nm fluorescence (AID 1097).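 Note: probe is a biotinylated anti-EGFR antibody binding compounds printed on slides; score combines fluorescence near 667 nm and signal to noise of each spot.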 The note with it: higher = more signal.

Molecules are shown by their SMILES. Calls of active or inactive are those of the source.

Sequence of Torsin-1A-interacting protein 2 (Homo sapiens) (Q8NFQ8 whole entry, looked up): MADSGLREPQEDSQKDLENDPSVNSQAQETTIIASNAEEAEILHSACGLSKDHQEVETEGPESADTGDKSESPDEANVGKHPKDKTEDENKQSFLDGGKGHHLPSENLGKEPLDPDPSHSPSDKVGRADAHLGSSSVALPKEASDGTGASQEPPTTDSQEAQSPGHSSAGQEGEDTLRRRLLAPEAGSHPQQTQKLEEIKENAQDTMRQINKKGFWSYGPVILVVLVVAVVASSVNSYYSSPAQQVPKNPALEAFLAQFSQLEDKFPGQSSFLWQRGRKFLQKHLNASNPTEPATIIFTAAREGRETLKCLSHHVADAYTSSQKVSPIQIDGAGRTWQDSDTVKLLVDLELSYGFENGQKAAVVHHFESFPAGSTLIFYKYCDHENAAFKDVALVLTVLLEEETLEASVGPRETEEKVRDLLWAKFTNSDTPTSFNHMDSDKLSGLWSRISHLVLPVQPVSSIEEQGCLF
Sequence of Neurogenic locus notch homolog protein 3 (Homo sapiens) (Q9UM47 whole entry, looked up): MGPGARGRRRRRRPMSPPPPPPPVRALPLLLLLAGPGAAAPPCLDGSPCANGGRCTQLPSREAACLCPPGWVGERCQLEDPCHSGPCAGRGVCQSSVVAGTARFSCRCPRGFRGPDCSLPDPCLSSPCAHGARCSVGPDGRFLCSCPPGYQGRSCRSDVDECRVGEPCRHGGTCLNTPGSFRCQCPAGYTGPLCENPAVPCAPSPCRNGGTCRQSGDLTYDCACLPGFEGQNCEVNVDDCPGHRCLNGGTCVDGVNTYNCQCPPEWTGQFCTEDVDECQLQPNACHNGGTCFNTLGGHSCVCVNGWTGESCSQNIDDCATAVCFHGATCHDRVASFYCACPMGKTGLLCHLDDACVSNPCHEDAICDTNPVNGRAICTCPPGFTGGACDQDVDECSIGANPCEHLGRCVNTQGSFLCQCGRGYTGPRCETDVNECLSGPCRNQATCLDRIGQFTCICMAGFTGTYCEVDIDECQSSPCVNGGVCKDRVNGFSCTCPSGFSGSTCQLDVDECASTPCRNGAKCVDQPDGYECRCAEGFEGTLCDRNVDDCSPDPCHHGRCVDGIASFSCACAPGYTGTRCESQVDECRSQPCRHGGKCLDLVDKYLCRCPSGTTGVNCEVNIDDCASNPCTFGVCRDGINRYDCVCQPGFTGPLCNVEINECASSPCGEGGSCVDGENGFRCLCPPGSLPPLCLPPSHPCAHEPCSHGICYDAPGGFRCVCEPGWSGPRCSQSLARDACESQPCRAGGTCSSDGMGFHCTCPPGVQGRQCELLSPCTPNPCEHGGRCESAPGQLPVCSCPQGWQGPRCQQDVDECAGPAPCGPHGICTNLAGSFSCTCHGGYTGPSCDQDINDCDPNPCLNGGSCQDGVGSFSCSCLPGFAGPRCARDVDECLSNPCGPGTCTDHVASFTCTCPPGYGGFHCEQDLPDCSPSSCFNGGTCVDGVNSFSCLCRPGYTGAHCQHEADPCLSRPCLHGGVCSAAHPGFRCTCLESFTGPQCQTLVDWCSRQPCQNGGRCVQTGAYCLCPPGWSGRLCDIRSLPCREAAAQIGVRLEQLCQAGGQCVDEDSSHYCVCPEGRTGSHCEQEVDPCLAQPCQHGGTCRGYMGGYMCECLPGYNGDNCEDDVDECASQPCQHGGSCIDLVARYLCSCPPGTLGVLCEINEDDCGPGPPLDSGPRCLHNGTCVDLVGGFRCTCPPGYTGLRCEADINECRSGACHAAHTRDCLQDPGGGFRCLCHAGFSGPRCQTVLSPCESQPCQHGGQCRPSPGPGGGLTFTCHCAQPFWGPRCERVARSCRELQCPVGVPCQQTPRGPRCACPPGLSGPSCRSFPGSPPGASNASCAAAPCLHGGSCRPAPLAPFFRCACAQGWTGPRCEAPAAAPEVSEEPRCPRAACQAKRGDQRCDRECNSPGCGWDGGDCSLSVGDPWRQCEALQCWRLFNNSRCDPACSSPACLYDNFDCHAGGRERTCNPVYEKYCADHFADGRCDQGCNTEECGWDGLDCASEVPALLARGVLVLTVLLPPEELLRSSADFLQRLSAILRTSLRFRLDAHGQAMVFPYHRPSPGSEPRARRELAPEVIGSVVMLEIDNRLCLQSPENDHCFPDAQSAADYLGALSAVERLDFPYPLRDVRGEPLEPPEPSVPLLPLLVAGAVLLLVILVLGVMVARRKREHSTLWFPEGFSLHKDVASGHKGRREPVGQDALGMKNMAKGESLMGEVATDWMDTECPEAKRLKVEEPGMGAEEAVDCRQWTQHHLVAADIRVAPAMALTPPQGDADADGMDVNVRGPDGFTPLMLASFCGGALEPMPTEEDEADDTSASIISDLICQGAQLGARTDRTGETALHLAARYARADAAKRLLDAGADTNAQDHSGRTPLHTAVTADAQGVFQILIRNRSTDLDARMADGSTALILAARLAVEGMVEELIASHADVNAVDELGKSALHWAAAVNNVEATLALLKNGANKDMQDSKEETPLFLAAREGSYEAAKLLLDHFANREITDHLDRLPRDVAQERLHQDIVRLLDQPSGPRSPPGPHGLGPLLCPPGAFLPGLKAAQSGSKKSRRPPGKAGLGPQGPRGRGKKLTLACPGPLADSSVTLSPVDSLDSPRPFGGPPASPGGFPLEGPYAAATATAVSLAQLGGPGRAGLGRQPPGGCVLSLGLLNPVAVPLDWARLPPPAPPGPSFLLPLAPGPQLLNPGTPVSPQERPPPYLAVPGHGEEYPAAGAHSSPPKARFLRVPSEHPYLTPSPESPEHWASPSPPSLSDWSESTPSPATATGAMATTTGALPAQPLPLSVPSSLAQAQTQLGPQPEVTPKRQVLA
Sequence of Pro-neuregulin-1, membrane-bound isoform (Homo sapiens) (Q02297 whole entry, looked up, the tested form may be a part, canonical isoform): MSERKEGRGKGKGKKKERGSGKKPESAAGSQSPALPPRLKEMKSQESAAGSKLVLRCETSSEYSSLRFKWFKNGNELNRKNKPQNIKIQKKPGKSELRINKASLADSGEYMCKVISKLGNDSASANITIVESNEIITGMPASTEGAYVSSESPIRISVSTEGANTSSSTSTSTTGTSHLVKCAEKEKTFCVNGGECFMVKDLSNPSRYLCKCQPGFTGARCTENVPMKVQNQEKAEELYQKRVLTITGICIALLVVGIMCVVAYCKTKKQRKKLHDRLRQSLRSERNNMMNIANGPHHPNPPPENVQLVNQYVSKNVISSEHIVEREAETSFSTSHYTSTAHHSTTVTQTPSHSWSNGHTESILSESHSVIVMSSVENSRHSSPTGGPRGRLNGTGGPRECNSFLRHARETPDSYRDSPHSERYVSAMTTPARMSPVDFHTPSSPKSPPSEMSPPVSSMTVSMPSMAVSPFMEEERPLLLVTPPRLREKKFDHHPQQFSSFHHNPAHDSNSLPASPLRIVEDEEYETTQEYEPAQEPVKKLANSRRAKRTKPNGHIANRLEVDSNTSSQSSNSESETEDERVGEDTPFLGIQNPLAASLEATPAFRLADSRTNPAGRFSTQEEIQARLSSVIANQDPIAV

As to `COC(=O)[C@@]1(Cc2ccc(OC)cc2)[C@H]2c3cc(C(=O)N(C)C)n(CCF)c3C[C@H]2CN1C(=O)c1ccccc1`, the composite z-score in assay [1] was 0.999; in assay [2], 0.245; in assay [3], 0.0398; in assay [4] it was 0.419; in assay [5] it was 1.66; in assay [6] it was 1.97. The composite z-score came to 1.33 in assay [7]; 0.98 in assay [9]; 0.31 in assay [10]; 0.574 in assay [11]; 3.24 in [15]; 0.411 in [17]. The figures for the composite z-score in [18], in assay [19] and in assay [20] were 0.296, 1.02 and 0.0986, respectively. The z-score in [8] is -1.11 (inactive); in [12], 0.215 (inactive); in assay [13], 1.25 (inactive); in assay [14] it was 0.167 (inactive); in [16], -0.0418 (inactive).
For `COc1ccc(C#Cc2ccc3c(c2)[C@]2(C(=O)N3)[C@H](C(N)=O)[C@H]3C(=O)O[C@H](c4ccccc4)[C@H](c4ccccc4)N3[C@@H]2c2ccc(O)cc2)cc1`, the composite z-score in assay [1] was -0.302; in assay [2], 1.1; in assay [3], -0.0183; in assay [4], 0.665; in [5], 0.477; in [6], 1.57. Also, the composite z-score was 1.38 in [7]; 0.722 in assay [9]; -0.0581 in assay [10]; 1.56 in assay [11]; 2.94 in [15]; -0.0258 in assay [17]. In addition, the composite z-score in assay [18] is 0.176; in assay [19], 0.664; in assay [20], 0.391. Besides, the z-score was -0.891 (inactive) in assay [8]; 1.47 (inactive) in assay [12]; 0.107 (inactive) in assay [13]; 2.28 (inactive) in assay [14]; -0.103 (inactive) in assay [16].
As for `CC(C)[Si](C#C[Si](C(C)C)(C(C)C)C(C)C)(O[C@H](C)c1cn(Cc2cccc(Cl)c2)nn1)C(C)C`, the composite z-score in assay [1] is -0.333; in assay [2], -0.0681; in assay [3], -0.123; in assay [4], 0.316; in assay [5] it was 0.496; in assay [6] it was 0.528. Besides, the composite z-score is 0.94 in assay [7]; 0.323 in assay [9]; -0.0994 in [10]; 1.36 in assay [11]; 1.04 in [15]; -0.148 in [17]. Further, the composite z-score stood at 0.52 in assay [18], 0.902 in assay [19] and 0.0192 in [20]. Further, the z-score in [8] is -1.14 (inactive); in [12], 0.487 (inactive); in assay [13], 0.115 (inactive); in assay [14], -0.318 (inactive); in assay [16], 2.18 (inactive).
As for `NC(=O)[C@@H]1[C@H]2C(=O)O[C@H](c3ccccc3)[C@H](c3ccccc3)N2[C@H](c2ccccc2OCCO)[C@@]12C(=O)Nc1ccc(C#CCCO)cc12`, the composite z-score in assay [1] was -0.159; in assay [2] it was 0.45; in assay [3], -0.0502; in assay [4], -0.0477; in assay [5], 0.0307; in [6] it was 0.352. Besides, the composite z-score is 0.0434 in [7]; -0.0579 in assay [9]; -0.236 in [10]; -0.155 in [11]; 0.417 in assay [15]; -0.143 in assay [17]. The composite z-score in assay [18] was -0.209; in assay [19], -0.196; in assay [20], -0.131. Also, the z-score in [8] is 0.7 (inactive); in assay [12], 0.566 (inactive); in assay [13], -0.145 (inactive); in assay [14] it was 2.38 (inactive); in assay [16], 0.973 (inactive).
On to `COC(=O)[C@@]1(Cc2ccccc2N=[N+]=[N-])N=C(c2ccc(OCCCO)cc2)O[C@H]1c1ccccc1`, for which the composite z-score in [1] amounted to 0.135; in assay [2], 0.748; in [3], 0.0904; in assay [4], 0.264; in [5] it was 0.287; in assay [6], 1.5. The composite z-score was 1.16 in assay [7]; 0.0635 in assay [9]; -0.0994 in [10]; 1.14 in assay [11]; 1.21 in [15]; -0.0654 in [17]. In addition, the results for the composite z-score in assay [18], in assay [19] and in [20] were 0.314, 0.94 and -0.115, respectively. For the same molecule, the z-score is -2.33 (inactive) in assay [8]; -0.0982 (inactive) in [12]; -3 (inactive) in assay [13]; 23 (active) in [14]; 0.0111 (inactive) in assay [16].
